# Test results from PubChem BioAssay (NCATS).
# Where “and” joins values, the source holds several entries; their conditions need not be identical. Equal values may be shown once. Inconclusive results are not listed. A call without a number means that no potency is given here. Calls of active or inactive are those of the source. Calls follow the shape of the dose curve; as a rule, active = well fitted cell-killing curve with a large enough effect; inconclusive = small, poorly fitted or top-dose-only effect; inactive = no such curve, though single readings can be large or run the other way.
# Assay: qHTS of pediatric cancer cell lines to identify multiple opportunities for drug repurposing: Primary screen for Rh41 cells (AID 1347108); also: nearly all actives have a fitted effect of over 70% in size
# Conditions: Rh41 rhabdomyosarcoma viability, CellTiter-Glo luminescence, 48 h; series mostly up to 46 µM
# Excerpt: Drug repurposing or repositioning has been offered as a strategy for drug development in oncology programs. This approach has special potential for childhood cancers and other rare or orphan diseases, where the expected return on new drug development has been a disincentive to pharmaceuticals. […] In this project we exploit the poly-pharmacology of drugs to discover new indications via phenotypic screening of a panel of 19 well-characterized cell lines derived from solid tumors seen in children and adolescents. The goal is to identify approved drugs with previously unrecognized anticancer properties that has the potential to reveal new mechanisms and biological processes involved in carcinogenesis or drug resistance. We employed a titration-based paradigm (quantitative high-throughput screening or qHTS), where all compounds were tested at multiple concentrations for their effect on cell viability. Concentration-response curves (CRCs) were derived directly from the primary screen, and both potency and efficacy values were used to identify compounds with robust bioactivity profiles. We screened the NIH Chemical Genomics Center (NCGC) Pharmaceutical Collection (NPC) and Mechanism Interrogation Plate (MIPE) small molecule collections of approved and investigational compounds against these cell lines; and measured metabolically active cells after 48 hours of compound treatment as a proxy for cell viability. […] Assay Submitter: Nathalia J. Martinez, National Center for Advancing Translational Sciences, National Institutes of Health, Rockville, MD, USA; email: natalia.martinez@nih.gov Shen, M et al. Quantitative high-throughput phenotypic screening of pediatric cancer cell lines identifies multiple opportunities for drug repurposing. Oncotarget 2017 Dec 19;9(4):4758-4772. PMID 29435139.
# The cells were obtained from University of North Carolina (UNC), Pediatric Preclinical Testing Program (PPT), and Coriell Institute (CI). qHTS cell viability assay: Cells were assayed in growth media at a density of 500-1,000 cells/well. Five microliters of cells were dispensed into 1,536-well, white, solid-bottom, TC-treated plates (Greiner Bio One) using a multidrop dispenser and incubated at 37 degrees C, 5% CO2, under a humidified atmosphere for 5 hours. Twenty-three nanoliters of compounds and controls (neutral control DMSO or positive control bortezomib at final concentration of 2.3 µM) were subsequently transferred by Kalypsys pintool. For primary screens, the MIPE collection was tested at 11-point dilutions (final concentrations range from 0.78 nM to 46 µM) and the NPC collection at 8-point dilutions (final concentrations range from 0.59 nM to 46 µM). Compounds tested in follow-up screens were assayed at 11-point dilutions. Cells were incubated for 48 hours, followed by addition of 3 µL of CellTiter-Glo (Promega). After a 15 min incubation at room temperature, samples were analyzed for luminescence intensity using a ViewLux High-throughput CCD imager equipped with clear filters.
# Potency is read from the fitted curve at half-maximal effect.
row,Compound,Potency
1,NCCCC(O)(P(=O)(O)O)P(=O)(O)O,inactive
2,C#CCN[C@@H]1CCc2ccccc21,inactive
3,CCN(CC)CCn1c(=O)c(Cc2ccc(OC)cc2)nc2ccccc21,inactive
4,CCOCC(O)COc1ccc(NC(=O)CC[S+](C)C)cc1 (stereo not given),inactive
5,CCC(C)(C)c1ccc(CC(C)CN2C[C@@H](C)O[C@@H](C)C2)cc1 (stereo not given in full),inactive
6,CN(C)CCc1c[nH]c2ccc(CS(=O)(=O)N3CCCC3)cc12,inactive
7,C[C@@H](CN1CC(=O)NC(=O)C1)N1CC(=O)NC(=O)C1,inactive
8,O=P(O)(O)C(O)(Cc1cccnc1)P(=O)(O)O,inactive
9,S=P(N1CC1)(N1CC1)N1CC1,inactive
10,COc1c(N2CCNC(C)C2)c(F)cc2c(=O)c(C(=O)O)cn(C3CC3)c12 (stereo not given),inactive
11,COc1ncnc(NS(=O)(=O)c2ccc(N)cc2)c1OC,inactive
12,CS(=O)(=O)c1ccc([C@@H](O)[C@@H](CO)NC(=O)C(Cl)Cl)cc1,inactive
13,CCn1cc(C(=O)O)c(=O)c2cc(F)c(N3CCN(C)CC3)cc21,inactive
14,O=C(O)CCn1c2c(c3ccccc31)C[C@H](NS(=O)(=O)c1ccc(F)cc1)CC2,inactive
15,N[C@@H](C(=O)N[C@@H]1C(=O)N2C(C(=O)O)=C(Cl)CS[C@H]12)c1ccccc1,inactive
16,Nc1ccc(S(=O)(=O)Nc2ccccn2)cc1,inactive
17,CC(C)(C#N)c1cc(Cn2cncn2)cc(C(C)(C)C#N)c1,inactive
18,CC(=O)CC(c1ccccc1)c1c(O)c2ccccc2oc1=O (stereo not given),inactive
19,COc1ccc(-c2ccc3cc(C(=O)O)ccc3c2)cc1C12CC3CC(CC(C3)C1)C2,inactive
20,O=S(=O)(c1cccc2cnccc12)N1CCCNCC1,inactive

row,Compound,Potency
1,CC(C)(C)NC(=O)[C@H]1CC[C@H]2[C@@H]3CC[C@H]4NC(=O)C=C[C@]4(C)[C@H]3CC[C@]12C,inactive
2,Cc1cc(NS(=O)(=O)c2ccc(N)cc2)no1,inactive
3,COc1ccccc1OCC(O)COC(N)=O (stereo not given),inactive
4,CC(N)C12CC3CC(CC(C3)C1)C2 (stereo not given),inactive
5,CC(C(=O)O)c1ccc2c(c1)CC(=O)c1ccccc1S2 (stereo not given),inactive
6,CC[C@H](NC(C)C)[C@H](O)c1ccc(O)c2[nH]c(=O)ccc12,inactive
7,CCN(CC)CC#CCOC(=O)C(O)(c1ccccc1)C1CCCCC1 (stereo not given),inactive
8,O=NN(CCCl)C(=O)NC1CCCCC1,inactive
9,CO[C@@]12[C@H](COC(N)=O)C3=C(C(=O)C(C)=C(N)C3=O)N1C[C@@H]1N[C@@H]12,13.3 µM (active) and 11.8 µM (active)
10,Cn1nnc2c(C(N)=O)ncn2c1=O,inactive
11,CC(C)C[C@H](NC(=O)[C@H](CCc1ccccc1)NC(=O)CN1CCOCC1)C(=O)N[C@@H](Cc1ccccc1)C(=O)N[C@@H](CC(C)C)C(=O)[C@@]1(C)CO1,23.7 nM (active) and 46.9 nM (active)
12,CCOC(=O)c1ccc(C#Cc2ccc3c(c2)C(C)(C)CCS3)nc1,inactive
13,Nc1nc(F)nc2c1ncn2[C@@H]1O[C@H](CO)[C@@H](O)[C@@H]1O,1.48 µM (active)
14,O=C(O)c1cccnc1,inactive
15,CN(C)CCc1c[nH]c2ccc(C[C@H]3COC(=O)N3)cc12,inactive
16,O=C(O)CSCC(=O)NC1CCSC1=O (stereo not given),inactive
17,COC(c1ccccc1)(c1ccccc1)[C@H](Oc1nc(C)cc(C)n1)C(=O)O,inactive
18,CN1CCN(c2c(F)cc3c(=O)c(C(=O)O)cn(CCF)c3c2F)CC1,inactive
19,O=C(N[C@H](CO)[C@H](O)c1ccc([N+](=O)[O-])cc1)C(Cl)Cl,inactive
20,O=C(O)c1cc(=O)[nH]c(=O)[nH]1,inactive
